# In PubChem BioAssay (EPA / NIEHS):
# Results filed as inconclusive are left out. The source made the active and inactive calls. How the source made its calls, unless noted: active means hit-call score of the fitted dose curve at least 0.9, where 1 is the maximum; inactive means score below 0.9.
# Tests used:
# [1] = biological target: Nucleoli Translocation, AR (gene 367) (UniProt P10275); assay: UPITT_HCI_U2OS_AR_TIF2_Nucleoli_Antagonist: University of Pittsburgh U2OS Androgen Receptor-Transcriptional Intermediary Factor 2 (AR-TIF2) Antagonism High Content Imaging Assay for Nucleoli Translocation (AID 2283997; active means hit-call score of the fitted dose curve at least 0.9, where 1 is the maximum)
# Outline: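 U2OS cells co-expressing red-fluorescent-tagged human AR and green-fluorescent-tagged TIF2, imaged by high-content microscopy for nucleolar red fluorescence. Antagonist mode against DHT; primary screen at 20 uM final (0.2% DMSO).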
# [2] = CCTE_Harrill_HTTr_Viability_MCF7: CCTE's 6-hour Cell Viability Assessment for the High-Throughput Transcriptomics (HTTr) Platform, in MCF-7 cells cultured in DMEM + 10% fetal bovine serum, Harrill Lab (AID 2284010)
# Outline: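 MCF-7 cells in DMEM + 10% FBS, 384-well, exposed 6 h to an eight-point dilution series. Membrane integrity scored by high-content imaging of propidium iodide exclusion; bidirectional fit versus DMSO.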
# [3] = CCTE_Harrill_HTTr_Apoptosis_MCF7: CCTE's 6-hour Apoptosis Assessment for the High-Throughput Transcriptomics (HTTr) Platform, in MCF-7 cells cultured in DMEM + 10% fetal bovine serum, Harrill Lab (AID 2284011)
# Outline: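 Read-out: CellEvent Caspase 3/7 Green signal by high content imaging, gain-of-signal indicating apoptosis. MCF-7 cells, DMEM + 10% FBS, eight-point dilution series, 6 h exposure. Curves fitted bidirectionally relative to DMSO negative control.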
# [4] = CCTE_Harrill_HTTr_CellCount_MCF7: CCTE's Cell Proliferation Assessment for the High-Throughput Transcriptomics (HTTr) Platform, Harrill Lab (AID 2284012; active means hit-call score of the fitted dose curve at least 0.9, where 1 is the maximum;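 further: cells exposed to compound for six hours; intended direction is loss of nuclei count meaning fewer cells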)
# Outline: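 MCF7 cells exposed 6 hours to an eight-point dilution series; Hoechst-stained nuclei counted by high-content imaging. Bidirectional curve fitting against DMSO baseline.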
# [5] = biological target: Nucleoli Translocation, AR (gene 367) (UniProt P10275); assay: UPITT_HCI_U2OS_AR_TIF2_Nucleoli_Agonist: University of Pittsburgh U2OS Androgen Receptor-Transcriptional Intermediary Factor 2 (AR-TIF2) Agonism High Content Imaging Assay for Nucleoli Translocation (AID 2283998; active means hit-call score of the fitted dose curve at least 0.9, where 1 is the maximum)
# Outline: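 RFP-AR / GFP-TIF2 cells; cpds diluted in serum-free medium; single-point screen 20 uM final (0.2% DMSO), actives confirmed in triplicate; conc-response 0.195–50 uM final (0.5% DMSO). Readout: nucleolar red fluorescence, positive direction vs DMSO.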
# [6] = test system: DIO1 (gene 1733); assay: CCTE_GLTED_hDIO1: CCTE's human Deiodinase 1 (DIO1) Inhibition Assay, Great Lakes Toxicology and Ecology Division (GLTED) Lab (AID 2283987; active means hit-call score of the fitted dose curve at least 0.9, where 1 is the maximum;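 further: isolated human DIO1 enzyme in a cell-free setup rather than cells; enzyme activity read as free iodide liberated from substrate via Sandell-Kolthoff colorimetry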)
# Outline: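 Steps: human DIO1 enzyme plus test chemical, 3 h incubation; free iodide then quantified in a second Sandell-Kolthoff step by absorbance. DMSO served as negative control and baseline.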
# [7] = CCTE_Shafer_MEA_acute_spike_number: CCTE's Neural Acute Assay for Total Number of Spikes, Shafer Lab (AID 2284008);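 on AC50: curve fitted for decrease in spike count so AC50 reflects inhibitors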
# Outline: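 Rat cortical cultures, DIV 13/15, 37 C. 40 min baseline rec, cpd 0.03-40 uM, 40 min post-dose rec. Band-pass 300-5000 Hz, spike threshold 8x rms; % change in spike count per well, DMSO neg ctrl, loss-of-signal fit.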
# [8] = CCTE_Shafer_MEA_acute_firing_rate_mean: CCTE's Neural Acute Assay for Mean Firing Rate, Shafer Lab (AID 2284009);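 further: analyzed for loss of signal so actives lower firing rate relative to DMSO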
# Outline: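 Rat primary cortical neurons on 48-well MEA plates, dosed at 0.03-40 uM on DIV 13 or 15; 40 min spontaneous activity recorded at 37 C before and after compound. Spike rate per electrode averaged per well, expressed as percent change from baseline.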
# [9] = CCTE_Shafer_MEA_acute_burst_number: CCTE's Neural Acute Assay for Single-Electrode Bursts, Shafer Lab (AID 2284013)
# Outline: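 Primary rat cortical neurons on 16-electrode MEA wells, treated on DIV 13 or 15 with compound at 0.03-40 uM. Single-electrode burst count from 40-min recordings at 37 C before and after exposure; percent change from baseline per well, DMSO negative control.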
# [10] = CCTE_Shafer_MEA_acute_burst_duration_mean: CCTE's Neural Acute Assay for Mean Burst Duration, Shafer Lab (AID 2284014);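 further: hits are decreases in mean burst duration relative to DMSO controls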
# Outline: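 Rat primary cortical neurons on 48-well MEA, treated at DIV 13 or 15 with 0.03-40 uM in at least 3 wells. Value is percent change in mean burst duration, comparing 40 min recordings at 37 C before and during exposure.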
# [11] = CCTE_Shafer_MEA_acute_per_burst_spike_number_mean: CCTE's Neural Acute Assay for Average Number of Spikes Per Burst, Shafer Lab (AID 2284015);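 further: hits are decreases in mean spikes per burst versus baseline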
# Outline: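 Percent change in mean spikes per single-electrode burst is compared between a 40 min baseline and a 40 min recording with compound (0.03-40 uM). Cultures were rat cortical neurons on MEA plates at DIV 13 or 15, recorded at 37 C, with DMSO as the negative control.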
# [12] = CCTE_Shafer_MEA_acute_interburst_interval_mean: CCTE's Neural Acute Assay for Mean Interburst Interval, Shafer Lab (AID 2284016);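 further: percent change of mean interburst interval versus each well's own pre-dose baseline; curves fitted for decrease in interburst interval relative to DMSO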
# Outline: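 Percent change in mean single-electrode interburst interval was calculated per well from 40 min recordings before and after compound (0.03-40 uM). Recordings were made at 37 C on rat cortical cultures at DIV 13 or 15, with spikes detected at 8x rms threshold.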
# [13] = CCTE_Shafer_MEA_acute_burst_percentage_mean: CCTE's Neural Acute Assay for Percentage of Spikes in a Burst, Shafer Lab (AID 2284017);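 on AC50: curve fitted for loss of signal so potency reflects decreased burst percentage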
# Outline: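 Well-level mean burst percentage from a 40-min recording after compound (0.03-40 uM) expressed as percent change from a 40-min baseline at 37C. Cultures: primary rat cortical neurons on MEA, dosed on DIV 13 or 15; fitted downward relative to DMSO.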
# [14] = CCTE_Shafer_MEA_acute_burst_percentage_std: CCTE's Neural Acute Assay for Standard Deviation of Burst Percentage, Shafer Lab (AID 2284018);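 further: fitted in the negative direction so actives lower burst percentage SD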
# Outline: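 Rat primary cortical neurons on 48-well MEAs, DIV 13 or 15, 37 C. 40-min baseline then 40-min recording with compound (0.03-40 uM); well-level SD of per-electrode burst spike percentage, expressed as percent change from baseline.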
# [15] = CCTE_Shafer_MEA_acute_per_network_burst_spike_number_mean: CCTE's Neural Acute Assay for Average Number of Spikes in a Network Burst, Shafer Lab (AID 2284019)
# Outline: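 Rat primary cortical neurons on 48-well MEA at DIV 13 or 15, 37 C; compounds 0.03-40 uM, at least three wells each. 40-min baseline then 40-min exposure recording; percent change in mean spikes per network burst.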
# [16] = CCTE_Simmons_MITO_basal_resp_rate: CCTE's HepG2 Seahorse XF Respirometric Screening Assay at Basal Respiratory State, Simmons Lab (AID 2284001); conditions: actives raise or lower the signal
# Outline: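 HepG2 oxygen consumption on Seahorse XF96 after compound injection, 7 concentrations 125 nM–100 uM final, reads every 6 min over 72 min. Triplicate biological replicates; bidirectional fit vs DMSO; fenpyroximate and 2,4-dinitrophenol controls.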
# [17] = CCTE_Simmons_MITO_max_resp_rate: CCTE's HepG2 Seahorse XF Respirometric Screening Assay at Maximal Respiratory State [uncoupled], Simmons Lab (AID 2284002); conditions: actives raise or lower the signal
# Outline: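 HepG2, Seahorse XF96, maximal OCR post-FCCP. Cpd 125 nM–100 uM final (7 conc), n=3 biological. Kinetic reads every 6 min (3 min mix/3 min measure) over 72 min; fit bidirectional vs DMSO.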
# [18] = CCTE_Simmons_MITO_inhib_resp_rate: CCTE's HepG2 Seahorse XF Respirometric Screening Assay at Inhibited Respiratory State [full ETC block], Simmons Lab (AID 2284006); conditions: actives raise or lower the signal
# Outline: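 HepG2 oxygen consumption was measured by Seahorse XF after compound, FCCP, then rotenone/antimycin A injections. Seven concentrations from 125 nM to 100 uM (final) were tested, with 6-min kinetic reads over 72 minutes. Inhibited-state OCR was fitted bidirectionally against DMSO.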
# Chain of Nucleoli Translocation, AR (gene 367) (P10275 whole entry, looked up): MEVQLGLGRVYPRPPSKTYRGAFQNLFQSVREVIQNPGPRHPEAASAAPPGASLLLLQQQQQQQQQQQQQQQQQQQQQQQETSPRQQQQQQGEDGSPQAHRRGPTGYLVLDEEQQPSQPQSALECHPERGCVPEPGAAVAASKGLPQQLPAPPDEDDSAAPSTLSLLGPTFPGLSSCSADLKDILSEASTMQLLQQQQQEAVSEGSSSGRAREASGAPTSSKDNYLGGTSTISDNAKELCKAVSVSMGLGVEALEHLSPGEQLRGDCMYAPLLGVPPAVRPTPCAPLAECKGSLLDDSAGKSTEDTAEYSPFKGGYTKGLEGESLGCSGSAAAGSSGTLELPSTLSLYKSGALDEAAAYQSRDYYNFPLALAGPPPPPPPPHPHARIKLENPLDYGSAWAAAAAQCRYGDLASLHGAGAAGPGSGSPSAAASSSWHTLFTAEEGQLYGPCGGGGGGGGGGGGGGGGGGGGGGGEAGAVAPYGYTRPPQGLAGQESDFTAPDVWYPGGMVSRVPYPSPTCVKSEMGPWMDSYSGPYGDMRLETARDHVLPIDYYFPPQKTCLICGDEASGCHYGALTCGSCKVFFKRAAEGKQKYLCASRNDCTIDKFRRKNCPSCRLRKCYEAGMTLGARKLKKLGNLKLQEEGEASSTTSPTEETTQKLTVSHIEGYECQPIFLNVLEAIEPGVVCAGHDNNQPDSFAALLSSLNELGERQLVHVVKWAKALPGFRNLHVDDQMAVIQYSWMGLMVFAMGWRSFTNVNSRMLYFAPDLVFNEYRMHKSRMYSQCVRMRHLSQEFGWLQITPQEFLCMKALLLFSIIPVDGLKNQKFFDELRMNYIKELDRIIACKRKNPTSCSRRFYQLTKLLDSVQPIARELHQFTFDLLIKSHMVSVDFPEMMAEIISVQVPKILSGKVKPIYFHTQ
structure (smiles),measurement,setting,value
CCC1(c2ccc(N)cc2)CCC(=O)NC1=O (centres undefined),outcome,[1],inactive
same,outcome,[2],inactive
same,outcome,[3],inactive
same,outcome,[4],inactive
Cl/C=C\C[N+]12CN3CN(CN(C3)C1)C2,AC50,[1],50 µM (active)
same,outcome,[5],inactive
COP(=O)(OC)O/C(=C\Cl)c1cc(Cl)c(Cl)cc1Cl,AC50,[6],48.7 µM (active)
same,AC50,[1],50 µM (active)
same,outcome,[5],inactive
same,outcome,[2],inactive
same,outcome,[3],inactive
CN(CCCC(=O)c1cccnc1)N=O,outcome,[1],inactive
same,outcome,[5],inactive
same,outcome,[2],inactive
same,outcome,[3],inactive
O=C1CCCN1,outcome,[2],inactive
same,outcome,[3],inactive
CC(=O)c1cc(C(C)(C)C)cc2c1CCC2(C)C,outcome,[2],inactive
same,outcome,[3],inactive
CCC(=O)c1ccccc1,outcome,[2],inactive
same,outcome,[3],inactive
CC(C)(C)c1cc(O)ccc1O,outcome,[7],inactive
same,outcome,[8],inactive
same,outcome,[9],inactive
same,outcome,[10],inactive
same,outcome,[11],inactive
same,outcome,[12],inactive
same,AC50,[13],20 µM (active)
same,outcome,[14],inactive
same,outcome,[15],inactive
Cl/C=C/Cl,outcome,[2],inactive
same,outcome,[3],inactive
CNC,outcome,[2],inactive
same,outcome,[3],inactive
O=[N+]([O-])c1ccc2c3c(cccc13)CC2,outcome,[2],inactive
same,outcome,[3],inactive
COC(=O)c1sccc1S(=O)(=O)NC(=O)Nc1nc(C)nc(OC)n1,outcome,[2],inactive
same,outcome,[3],inactive
CN(C)P(=O)(N(C)C)N(C)C,outcome,[2],inactive
same,outcome,[3],inactive
CCNc1nc(NC(C)(C)C)nc(SC)n1,outcome,[2],inactive
same,outcome,[3],inactive
C1CCC(NC2CCCCC2)CC1,outcome,[2],inactive
same,outcome,[3],inactive
Cc1cc(Cl)ccc1O[C@H](C)C(=O)O,outcome,[2],inactive
same,outcome,[3],inactive
Cn1sc(Cl)cc1=O,outcome,[2],inactive
same,outcome,[3],inactive
CNC(=O)O/N=C/C(C)(C)S(C)=O (centres undefined),outcome,[2],inactive
same,outcome,[3],inactive
ClCC(Cl)CCl,outcome,[2],inactive
same,outcome,[3],inactive
COc1ccccc1OC,outcome,[2],inactive
same,outcome,[3],inactive
COc1cc(-c2ccc(N)c(OC)c2)ccc1N,outcome,[16],inactive
same,outcome,[17],inactive
same,outcome,[18],inactive
same,outcome,[2],inactive
same,outcome,[3],inactive
same,outcome,[4],inactive
CCN1CCC2(CC1)COc1cc3c(cc12)N(C(=O)c1ccc(-c2ccc(-c4nnc(C)o4)cc2C)cc1)CC3,AC50,[7],7.7 µM (active)
same,AC50,[8],7.7 µM (active)
same,AC50,[2],66.2 µM (active)
same,AC50,[3],60.3 µM (active)
same,outcome,[4],inactive
same,outcome,[9],inactive
same,outcome,[10],inactive
same,outcome,[11],inactive
same,outcome,[12],inactive
same,AC50,[13],27.3 µM (active)
same,outcome,[14],inactive
same,outcome,[15],inactive
O=C(O)C(Cl)(Cl)Cl,outcome,[7],inactive
same,outcome,[8],inactive
same,outcome,[2],inactive
same,outcome,[3],inactive
same,outcome,[4],inactive
same,outcome,[9],inactive
same,outcome,[10],inactive
same,outcome,[11],inactive
same,outcome,[12],inactive
same,outcome,[13],inactive
same,outcome,[14],inactive
same,outcome,[15],inactive
Cc1ccccc1N,outcome,[2],inactive
same,outcome,[3],inactive
C[C@@H](Oc1ccc(Cl)cc1Cl)C(=O)O,outcome,[2],inactive
same,outcome,[3],inactive
same,outcome,[4],inactive
